Drawing on PubChem BioAssay, this text covers fold change, cell count and z-score for 14 compounds.

A short description of experiment [1]: viability loss with induced miR-34 in A549 – imaging, A549 dox-inducible miR-34, nuclei and caspase counts, primary screen (AID 1347080). As to conditions: A549 miR-34 inducible, Hoechst nuclei count, 48 h.
A short description of experiment [2]: MELAS cybrid and Rieske KO viability enhancers – cell-based, MELAS cybrids, Rieske KO mouse fibroblasts, CellTiter-Glo, primary screen (AID 1508586;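 active means mean z-score across replicates of 1.96 or higher in either the MELAS or the Rieske mutant cell line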;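 further: z relative to plate mean and SD of compound and empty wells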). As to conditions: low glucose. A general note: ATP-based viability assays read luminescence as a measure of living cells.
Setting [3] is: stronger effect = lower value, cell number ratio, induced over uninduced.
Where [4] appears, read: measured here: relative caspase fold change +Dox/-Dox.
The mark [5] stands for this setting: measured here: total cells with miR-34 induction, stronger effect = lower value.
Setting [6] is: measured here: total cells without miR-34 induction.
Where [7] appears, read: MELAS cybrid survival, CellTiter-Glo 48 h, stronger effect = higher value.
Setting [8] is: Rieske KO mouse fibroblast survival, CellTiter-Glo 72 h.

Structures are written as SMILES. Where “and” joins values, the source holds several entries; their conditions need not be identical. Equal values may be shown once. Calls of active or inactive are those of the source.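 How the source made its calls, unless noted: active means compounds whose cell count with miR-34 switched on is under 0.7 times the count with it off; inactive means the rest.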
Further: test concentration not given here.

For the compound `CCCCOc1ccc(OCCCN2CCOCC2)cc1`, the fold change was 0.766 (inactive) and 0.863 (inactive) and 0.924 (inactive) in experiment [1] (setting [3]); 1.42 and 1.47 and 3.29 in experiment [1] (setting [4]). Moreover, the cell count was 7600 and 7830 and 11600 in experiment [1] (setting [5]); 9930 and 9070 and 12500 in experiment [1] (setting [6]). Besides, the z-score in experiment [2] (setting [7]) is -0.0227 (inactive) and 0.258 (inactive); in experiment [2] (setting [8]), -0.168 and -0.646.

Regarding `CCCCC1(COC(=O)CCC(=O)O)C(=O)N(c2ccccc2)N(c2ccccc2)C1=O`, the fold change was 0.884 (inactive) in experiment [1] (setting [3]) and 1.12 in experiment [1] (setting [4]). In addition, the figures for the cell count in experiment [1] (setting [5]) and in experiment [1] (setting [6]) were 8700 and 9850, respectively. Further, the z-score in experiment [2] (setting [7]) was 0.542 (inactive); in experiment [2] (setting [8]), 0.234.

With `O=C1c2ccccc2C(=O)c2c1ccc(O)c2O`, the fold change in experiment [1] (setting [3]) was 0.918 (inactive); in experiment [1] (setting [4]), 1.48. The values for the cell count in experiment [1] (setting [5]) and in experiment [1] (setting [6]) were 8090 and 8800, respectively. For the same compound, the z-score in experiment [2] (setting [7]) is -0.0543 (inactive); in experiment [2] (setting [8]), -0.449.

Take `CC(=O)Nc1ccc(CC(=O)O)cc1`: the results for the fold change in experiment [1] (setting [3]) and in experiment [1] (setting [4]) were 0.951 (inactive) and 1.68, respectively. The cell count stood at 9700 in experiment [1] (setting [5]) and 10200 in experiment [1] (setting [6]). For the same compound, the z-score in experiment [2] (setting [7]) was -0.406 (inactive); in experiment [2] (setting [8]), -0.418.

On to `CCOC(=O)C1=C(C)NC(C)=C(C(=O)OCC)C1c1ccccc1/C=C/C(=O)OC(C)(C)C`, for which the results for the fold change in experiment [1] (setting [3]) and in experiment [1] (setting [4]) were 0.814 (inactive) and 0.737, respectively. Further, the results for the cell count in experiment [1] (setting [5]) and in experiment [1] (setting [6]) were 7100 and 8720, respectively. Moreover, the z-score in experiment [2] (setting [7]) is -0.103 (inactive) and 0.874 (inactive); in experiment [2] (setting [8]), 0.213 and 0.0479.

For the compound `O=C(Cn1ccnc1[N+](=O)[O-])NCCO`, the fold change was 0.871 (inactive) and 0.832 (inactive) in experiment [1] (setting [3]); 1.39 and 4.67 in experiment [1] (setting [4]). The cell count was 8390 and 10900 in experiment [1] (setting [5]); 9630 and 13100 in experiment [1] (setting [6]). Further, the values for the z-score in experiment [2] (setting [7]) and in experiment [2] (setting [8]) were -0.801 (inactive) and -0.143, respectively.

With `C[C@H]1COc2c(C3(N)CC3)c(F)cc3c(=O)c(C(=O)O)cn1c23`, the fold change in experiment [1] (setting [3]) is 0.94 (inactive) and 0.878 (inactive); in experiment [1] (setting [4]), 0.784 and 0.738. Also, the cell count is 8060 and 10100 in experiment [1] (setting [5]); 8570 and 11500 in experiment [1] (setting [6]). In addition, the results for the z-score in experiment [2] (setting [7]) and in experiment [2] (setting [8]) were 0.246 (inactive) and -0.0845, respectively.

For `Oc1c(Br)cc(Br)c2cccnc12`, the values for the fold change in experiment [1] (setting [3]) and in experiment [1] (setting [4]) were 0.97 (inactive) and 0.803, respectively. In addition, the cell count in experiment [1] (setting [5]) stood at 7880; in experiment [1] (setting [6]), 8120. In addition, the results for the z-score in experiment [2] (setting [7]) and in experiment [2] (setting [8]) were -0.25 (inactive) and -0.139, respectively.

For `CCCCC(CC)CN=C(N)NC(N)=NCCCCCCN=C(N)NC(N)=NCC(CC)CCCC` (centres undefined), the fold change was 0.778 (inactive) in experiment [1] (setting [3]) and 1.43 in experiment [1] (setting [4]). For the same compound, the cell count in experiment [1] (setting [5]) turned out to be 389; in experiment [1] (setting [6]), 500. In addition, the z-score in experiment [2] (setting [7]) is -2.81; in experiment [2] (setting [8]) it was 8.3.

In the case of `CN1[C@@H]2CC[C@H]1CC(OC(=O)C(O)c1ccccc1)C2` (some centres undefined), the fold change was 0.916 (inactive) in experiment [1] (setting [3]) and 1.3 in experiment [1] (setting [4]). Besides, the cell count in experiment [1] (setting [5]) turned out to be 8240; in experiment [1] (setting [6]), 9000. Moreover, the z-score is 0.652 (inactive) in experiment [2] (setting [7]) and 0.375 in experiment [2] (setting [8]).

Regarding `NC(=O)NC1NC(=O)NC1=O` (centres undefined), the fold change was 0.95 (inactive) and 0.875 (inactive) in experiment [1] (setting [3]); 1.05 and 3.99 in experiment [1] (setting [4]). For the same compound, the cell count is 8140 and 12000 in experiment [1] (setting [5]); 8570 and 13800 in experiment [1] (setting [6]). Moreover, the values for the z-score in experiment [2] (setting [7]) and in experiment [2] (setting [8]) were -0.771 (inactive) and 0.175, respectively.

Turning to `COC(=O)CCc1ccc(OCC(O)CNC(C)C)cc1` (centres undefined), the fold change in experiment [1] (setting [3]) was 0.896 (inactive) and 0.841 (inactive) and 0.908 (inactive); in experiment [1] (setting [4]), 0.838 and 0.901 and 1.51. For the same compound, the cell count in experiment [1] (setting [5]) is 9510 and 7720 and 9690; in experiment [1] (setting [6]), 10600 and 9170 and 10700. Further, the z-score in experiment [2] (setting [7]) was -0.164 (inactive) and -0.834 (inactive) and -0.539 (inactive); in experiment [2] (setting [8]), -0.149 and -1.1 and -1.41.

On to `Nc1ncnc2nc[nH]c12`, for which the fold change in experiment [1] (setting [3]) is 0.911 (inactive) and 0.881 (inactive); in experiment [1] (setting [4]), 0.822 and 4.73. The cell count in experiment [1] (setting [5]) was 8220 and 12600; in experiment [1] (setting [6]) it was 9020 and 14300. Besides, the z-score in experiment [2] (setting [7]) was -0.543 (inactive); in experiment [2] (setting [8]), -0.641.

With `CCOC(=O)OC(C)OC(=O)[C@@H]1N2C(=O)[C@@H](NC(=O)[C@H](N)c3ccccc3)[C@H]2SC1(C)C` (some centres undefined), the fold change in experiment [1] (setting [3]) was 0.838 (inactive); in experiment [1] (setting [4]), 1.63. The cell count in experiment [1] (setting [5]) was 8230; in experiment [1] (setting [6]), 9820. For the same compound, the results for the z-score in experiment [2] (setting [7]) and in experiment [2] (setting [8]) were 0.0142 (inactive) and -0.106, respectively.
